Data reported in PubChem BioAssay (NCI).
About 79,000 compounds went through this panel and 15% of them were active in at least one assay; those are over-represented in the sample as a whole. A number with no mark means an inactive call. Active and inactive are the calls of the source. Cut-off read from the data, not from the text of the source: active = growth inhibition above about 70%; inactive = the rest.

Test: NCI Yeast Anticancer Drug Screen. Data for the sgs1 mgt1 strain (AID 161);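 note: 0% = growth of cultures given vehicle only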
Settings: S. cerevisiae sgs1 mgt1 strain, at 50.0 µM, hits give high values
Outline: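 Growth of a repair-deficient yeast mutant was monitored after compound treatment and expressed as inhibition relative to vehicle-treated cultures.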

| Compound | growth inhibition |
| --- | --- |
| CCSC1(SCC)C(=O)OC2=C(CCCC2)C1N1CCOCC1 (stereo not given) | 0.35% |
| NC(=O)C(CCc1cccc2ccccc12)c1ccccc1 (stereo not given) | 36.3% |
| NC(CCCCCC(N)C(=O)O)C(=O)O (stereo not given) | 14.9% |
| CN(C)CC(CN(C)C)C(=O)C1CCCCC1 | 76.8% (active) |
| O=C1/C(=C/c2ccc([N+](=O)[O-])cc2)Sc2scc(-c3cccc([N+](=O)[O-])c3)[n+]21 | 90.6% (active) |
| CC(C)(C)c1cc(C(P(=O)(c2ccccc2)c2ccccc2)P(=O)(c2ccccc2)c2ccccc2)cc(C(C)(C)C)c1O | 98.1% (active) |
| COC(=O)c1cc(=O)n(-c2ccccc2C(F)(F)F)c(SC)n1 | 99.5% (active) |
| CSC(SC)=C1C(=O)NC(Cc2ccccc2)C1=O (stereo not given) | 71.8% (active) |
| c1ccc(C(c2ccccc2)c2ccc3ccccc3n2)cc1 | 67.8% |
| CN(C)c1nc(N(C)C)nc([N+](C)(C)C)n1 | 99.1% (active) |
| CCCNC(=S)N/N=C(/C)c1nccc2ccccc12 | 70% (active) |
| OC(CN1CCc2ccccc2C1)c1ccc2ccccc2c1 (stereo not given) | 88.5% (active) |
| Nc1nc(N)c2nc(CNc3ccc(C(=O)NC(CCC(=O)O)C(=O)O)cc3)ccc2n1 (stereo not given) | 0.1% |
| O=c1c2ccccc2c2ccccc2n1O | 96.5% (active) |
| CC(=O)N1c2ccccc2Sc2ccc3ccc(C(=O)CCl)cc3c21 | 89.9% (active) |
| CC(NNC(=S)N1CC2CCC(CC2)C1)c1nccc2ccccc12 (stereo not given) | 99% (active) |
| O=C1O/C(=C(\Cc2ccccc2)c2ccccc2)N(c2ccccc2)C1=O | 22.9% |
| S=c1sc2ccccc2n1C=Nc1ccccc1 | 98.7% (active) |
| CSc1nc(NC2OC(CO)C(O)C(O)C2O)c(Cl)c(=O)[nH]1 (stereo not given) | 12.4% |
| C=CCN1/C(=C\C=C\c2ccc3cc(C)ccc3[n+]2CC=C)C=Cc2cc(C)ccc21 | 92.6% (active) |

| Compound | growth inhibition |
| --- | --- |
| S=c1[nH]nc(SCc2ccc(Cl)c(Cl)c2)c2[nH]cnc12 | 21.2% |
| Nc1ccc(C(=O)/C=C/c2ccccn2)cc1 | 17.8% |
| CCOC(=O)C(C(=O)O)(C(c1ccccc1)c1ccccc1)C(c1ccccc1)c1ccccc1 | 98.4% (active) |
| CSC(=S)n1nc(-c2ccccc2)c(N=Nc2ccc(Br)cc2)c1-c1ccccc1 | 6.15% |
| COc1ccc([N+](=O)[O-])cc1Nc1c2ccccc2nc2ccccc12 | 49% |
| C=CCN1/C(=C/C=C\c2sc3ccccc3[n+]2CC=C)Sc2ccccc21 | 93.7% (active) |
| COc1ccc(/C=C/C(C(=O)O)C(=O)O)cc1 | 76% (active) |
| CN(C)C(=O)c1cc(Br)cc(-c2ccccc2)c1O | 75.8% (active) |
| Cc1cc(N=[N+]=[N-])c2cc(C3CCCCC3)ccc2n1 | 97.8% (active) |
| [Cu+2].[O-]/N=C/c1cccc(O)c1[O-].[O-]/N=C/c1cccc(O)c1[O-] | 96.8% (active) |
| c1ccc(Cn2nnc(-c3ccccc3)c2-c2ccccc2)cc1 | 85.6% (active) |
| CCOc1ccc2nc(Cl)sc2c1 | 69.5% |
| CCOC(=O)c1sc2c(c1O)c(=O)n(-c1ccccc1)c(=S)n2-c1ccccc1 | 95.5% (active) |
| O=C(O)c1c[nH]c2cc(Cl)ccc2c1=O | -22.1% |
| Cc1cc2c(cc1O)CC[C@@H]1[C@@H]2CC[C@]2(C)[C@@H](O)CC[C@@H]12 | 68% |
| NC(=O)NOCC1NC(=O)NC1=O (stereo not given) | -21.4% |
| CCOC(=O)c1cnc2cc3cccccc3n2c1=O | 76.5% (active) |
| CC(CO)CCC(=O)C(C)C1C(=O)CC2CC3CC(O)CCC3(C)CC21C (stereo not given) | 84% (active) |
| N#CSC#Cc1ccc(C#CSC#N)cc1 | 85% (active) |
| CCS/C(SC)=C(/c1ccccc1)[P+](c1ccccc1)(c1ccccc1)c1ccccc1 | 91.6% (active) |

Test: NCI Yeast Anticancer Drug Screen. Data for the cln2 rad14 strain (AID 165);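 note: 0% = growth equal to vehicle treated cultures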
Settings: S. cerevisiae cln2 rad14 strain, at 5.0 µM (retest, dose inferred, filed as 0.5), hits give high values
Outline: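 Growth inhibition, relative to vehicle-treated controls, is the read-out. The test organism is a yeast strain with defined genetic alterations, cln2 rad14.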

| Compound | growth inhibition |
| --- | --- |
| CCSC1(SCC)C(=O)OC2=C(CCCC2)C1N1CCOCC1 (stereo not given) | -2% |
| NC(=O)C(CCc1cccc2ccccc12)c1ccccc1 (stereo not given) | -5% |
| NC(CCCCCC(N)C(=O)O)C(=O)O (stereo not given) | -60% |
| CN(C)CC(CN(C)C)C(=O)C1CCCCC1 | 19% |
| O=C1/C(=C/c2ccc([N+](=O)[O-])cc2)Sc2scc(-c3cccc([N+](=O)[O-])c3)[n+]21 | 53% |
| CC(C)(C)c1cc(C(P(=O)(c2ccccc2)c2ccccc2)P(=O)(c2ccccc2)c2ccccc2)cc(C(C)(C)C)c1O | 2% |
| COC(=O)c1cc(=O)n(-c2ccccc2C(F)(F)F)c(SC)n1 | 14% |
| CSC(SC)=C1C(=O)NC(Cc2ccccc2)C1=O (stereo not given) | 2% |
| c1ccc(C(c2ccccc2)c2ccc3ccccc3n2)cc1 | 2% |
| CN(C)c1nc(N(C)C)nc([N+](C)(C)C)n1 | -3% |
| CCCNC(=S)N/N=C(/C)c1nccc2ccccc12 | -8% |
| OC(CN1CCc2ccccc2C1)c1ccc2ccccc2c1 (stereo not given) | 26% |
| Nc1nc(N)c2nc(CNc3ccc(C(=O)NC(CCC(=O)O)C(=O)O)cc3)ccc2n1 (stereo not given) | 9% |
| O=c1c2ccccc2c2ccccc2n1O | 76% (active) |
| CC(=O)N1c2ccccc2Sc2ccc3ccc(C(=O)CCl)cc3c21 | 70% (active) |
| CC(NNC(=S)N1CC2CCC(CC2)C1)c1nccc2ccccc12 (stereo not given) | 97% (active) |
| O=C1O/C(=C(\Cc2ccccc2)c2ccccc2)N(c2ccccc2)C1=O | -5% |
| S=c1sc2ccccc2n1C=Nc1ccccc1 | -8% |
| CSc1nc(NC2OC(CO)C(O)C(O)C2O)c(Cl)c(=O)[nH]1 (stereo not given) | 1% |
| C=CCN1/C(=C\C=C\c2ccc3cc(C)ccc3[n+]2CC=C)C=Cc2cc(C)ccc21 | 78% (active) |

| Compound | growth inhibition |
| --- | --- |
| S=c1[nH]nc(SCc2ccc(Cl)c(Cl)c2)c2[nH]cnc12 | -10% |
| Nc1ccc(C(=O)/C=C/c2ccccn2)cc1 | 9% |
| CCOC(=O)C(C(=O)O)(C(c1ccccc1)c1ccccc1)C(c1ccccc1)c1ccccc1 | 98% (active) |
| CSC(=S)n1nc(-c2ccccc2)c(N=Nc2ccc(Br)cc2)c1-c1ccccc1 | 10% |
| COc1ccc([N+](=O)[O-])cc1Nc1c2ccccc2nc2ccccc12 | -2% |
| C=CCN1/C(=C/C=C\c2sc3ccccc3[n+]2CC=C)Sc2ccccc21 | 93% (active) |
| COc1ccc(/C=C/C(C(=O)O)C(=O)O)cc1 | 37% |
| CN(C)C(=O)c1cc(Br)cc(-c2ccccc2)c1O | 2% |
| Cc1cc(N=[N+]=[N-])c2cc(C3CCCCC3)ccc2n1 | 8% |
| [Cu+2].[O-]/N=C/c1cccc(O)c1[O-].[O-]/N=C/c1cccc(O)c1[O-] | -12% |
| c1ccc(Cn2nnc(-c3ccccc3)c2-c2ccccc2)cc1 | 6% |
| CCOc1ccc2nc(Cl)sc2c1 | 31% |
| CCOC(=O)c1sc2c(c1O)c(=O)n(-c1ccccc1)c(=S)n2-c1ccccc1 | 86% (active) |
| O=C(O)c1c[nH]c2cc(Cl)ccc2c1=O | 2% |
| Cc1cc2c(cc1O)CC[C@@H]1[C@@H]2CC[C@]2(C)[C@@H](O)CC[C@@H]12 | -9% |
| NC(=O)NOCC1NC(=O)NC1=O (stereo not given) | 8% |
| CCOC(=O)c1cnc2cc3cccccc3n2c1=O | -2% |
| CC(CO)CCC(=O)C(C)C1C(=O)CC2CC3CC(O)CCC3(C)CC21C (stereo not given) | 4% |
| N#CSC#Cc1ccc(C#CSC#N)cc1 | 99% (active) |
| CCS/C(SC)=C(/c1ccccc1)[P+](c1ccccc1)(c1ccccc1)c1ccccc1 | 98% (active) |
